Compound activity from PubChem.
Hits are enriched below; roughly 5.7% of the tested compounds scored in any of these assays.
DAX1 inh-1: inhibitors of DAX1 repression of SF-1 activated StAR promoter; HEK293T StAR-luciferase reporter, SF-1/DAX-1 repression relief; inhibition, % at 6.8 µM; hit rate 1.1% among 370,000;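 active means inhibition above the mean over all tested compounds plus 3 SD, cut at about 3.6% in these data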;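 further: 0% = DAX-1 cells with DMSO and 100% = cells lacking DAX-1 with DMSO; higher inhibition means more luminescence from relief of DAX-1 repression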
ssDAF12 agonist: activates DAF-12 receptor from parasite S. stercoralis; hit rate 1% among 370,000; AID 652126; activation, % at 6.8 µM; HEK293 ssDAF-12/GRIP1 lit1-tk-luc reporter, luminescence; % of 3 µM dafachronic acid response;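 active means activation above the mean over all tested compounds plus 3 SD, cut at about 0.9% in these data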;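 further: 0% = DMSO-only wells and 100% = 3 µM delta7-dafachronic acid wells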
hgDAF-12 ag: activates the H. glycines DAF-12 receptor ligand-binding domain | HEK293 GAL4-hgDAF12 UAS-luciferase reporter, agonist luminescence; normalized to butyrate control | activation, % at 6.8 µM | hit rate 1.8% among 370,000 | AID 687014;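 active means activation above a cutoff set at the mean of all screened compounds plus 3 SD, cut at about 10% in these data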;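 further: 0% = DMSO wells and 100% = sodium butyrate wells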
hcDAF12 agonist: activates DAF-12 receptor from parasite H. contortus. HEK293 hcDAF-12 lit1-tk-luc reporter, luminescence; 0% DMSO, 100% Δ7-dafachronic acid. activation, % at 6.8 µM. hit rate 1.4% among 370,000;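 active means activation above the mean of all tested compounds plus 3 SD, cut at about 5.5% in these data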;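 further: 100% = response to 3 µM Δ7-dafachronic acid high control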
AHR act: activators of human aryl hydrocarbon receptor; AHR-responsive luciferase reporter cells, luminescence; activation, % at 5 µM; hit rate 2.5% among 320,000; AID 2796; in the data active means activation above about 47%;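 further: 0% = vehicle wells and 100% = reference agonist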
DAX1 inh-2: inhibits human nuclear receptor DAX1; P51843; HEK293 Gal4-DAX1 luciferase reporter, luminescence; inhibition, % at 6.75 µM; hit rate 0.99% among 340,000; AID 504766;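 active means inhibition above the mean over all tested compounds plus 3 SD, cut at about 4.2% in these data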;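 further: 0% = DAX1-transfected cells with DMSO and 100% = empty-vector control cells with DMSO; inhibition shows as a rise in luminescence from relieved DAX1 repression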
Target sequence (P51843 207-470 limits assumed): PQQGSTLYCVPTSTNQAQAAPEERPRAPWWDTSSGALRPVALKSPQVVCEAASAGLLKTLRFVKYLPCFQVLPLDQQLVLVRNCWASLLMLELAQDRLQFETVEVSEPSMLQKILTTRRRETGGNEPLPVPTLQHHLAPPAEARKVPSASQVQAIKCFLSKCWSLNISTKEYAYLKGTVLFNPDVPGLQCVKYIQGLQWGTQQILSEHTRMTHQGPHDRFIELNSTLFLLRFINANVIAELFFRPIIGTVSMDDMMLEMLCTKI
DAX1 inh confirm: confirmation of human DAX1 (NR0B1) inhibitors; shares compounds with DAX1 inh-1; HEK293T StAR-promoter luciferase reporter, SF-1/DAX-1 repression; inhibition, % at 6.8 µM; hit rate 87% among 2,400; AID 652134;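 active means inhibition above the average of every tested compound plus 3 SD, cut at about 3.8% in these data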;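 further: 0% = DAX-1 cells with DMSO and 100% = no DAX-1 control cells with DMSO; active compounds raise luminescence by relieving repression of the StAR reporter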
SF1 AF2mut Luc: nonselective inhibitor or artifact in SF-1 mutant DAX1 counter-screen; AID 652136; shares compounds with DAX1 inh-1; hit rate 78% among 2,400; inhibition, % at 6.8 µM; HEK293 StAR-luciferase, SF-1 AF2 mutant, luminescence;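 active means inhibition above the mean of all tested compounds plus 3 SD, cut at about 3% in these data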;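 further: 0% = DAX-1 transfected cells with DMSO and 100% = cells without DAX-1 with DMSO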
The depositor's hits bear a star; · = no result shown.

SMILES	DAX1 inh-1	ssDAF12 agonist	hgDAF-12 ag	hcDAF12 agonist	AHR act	DAX1 inh-2	DAX1 inh confirm	SF1 AF2mut Luc
COc1ccc(C(CNC(=O)c2cccc(S(=O)(=O)Nc3ccccc3OC)c2)N2CCCCC2)cc1 (stereo not drawn)	6.9*	-1	2	0	·	2	5.9*	4.2*
COC(=O)C1=C(C)N(Cc2cccc(C(F)(F)F)c2)C(=NCC2CC2)NC1c1ccc(F)cc1 (stereo not drawn)	3	0	2	2	·	·	·	·
O=C(CCc1ccccc1)NCC(=O)N/N=C/c1ccc2c(c1)OCO2	0	-1	2	1	5	-1	·	·
CC1CCc2c(sc(NC(=O)COC(=O)c3ccccc3NCc3ccco3)c2C#N)C1 (stereo not drawn)	-1	-1	5	0	1	1	·	·
O=C(Nc1ccc(NC(=O)C2CC2)cc1)c1cccs1	7.1*	0	7	2	0	1	8.3*	5.3*
O=C(CSc1nnc(-c2ccccc2Cl)o1)Nc1ccccn1	6.1*	-1	11*	3	2	-1	17*	6.7*
COc1ccc(NC(=O)CSc2nccn2Cc2ccco2)cc1	5.2*	0	8	1	0	1	6.8*	6.0*
COc1cc2ccccc2cc1C(=O)Nc1ccc(C)cn1	5.5*	0	11*	5.7*	34	1	13*	6.8*
Cn1ccnc1SCC(=O)Nc1ccc2ccccc2c1	5.7*	1.2*	9	5	13	0	10*	6.3*
COc1ccc(C(=O)N/C(=C\c2cn(S(=O)(=O)N(C)C)c3ccccc23)C(=O)NCCN2CCOCC2)cc1	0	-1	-1	0	1	1	·	·
COc1ccc(-c2sc3ccccc3c2-c2ccc(OC)cc2F)cc1	5.3*	-1	3	2	·	·	1	2
N/C(=N\OCc1ccc([N+](=O)[O-])cc1)c1ccccn1	·	·	·	·	-17	·	·	·
Cc1ccc(NC(=O)COC(=O)c2cccnc2)cc1	0	-2	-1	0	6	0	·	·
CN(C(=O)c1ccco1)c1nnc(-c2ccc(F)cc2)s1	1	0	9	5	-3	1	·	·
COc1cc(C(=O)Nc2ccc3c(c2)CCCN3C(=O)c2ccco2)c([N+](=O)[O-])cc1OC	-1	-1	-4	0	2	2	·	·
Cc1ccc2nc(-c3ccccn3)c(Nc3ccccc3C)n2c1	0	-1	-6	-3	2	1	·	·
Cc1cc(S(=O)(=O)Nc2ccc(C(=O)NCC3(N4CCCCC4)CCCCC3)cc2)ccc1F	7.4*	0	1	1	-1	2	7.6*	6.1*
Cc1ccc(C(=O)NCCC(=O)N2CCOCC2)cc1	10*	0	9	4	19	1	6.3*	3.3*
COc1ccc(-c2[nH]c(-c3ccc(C(=O)O)cc3)nc2-c2ccccc2)cc1	1	-1	0	2	-1	1	·	·
Cc1ccc(N2C(=O)CSC2c2cccnc2)c(Cl)c1 (stereo not drawn)	0	0	0	0	-2	2	·	·
c1ccc(CN2C3=NCCN3c3ccccc32)cc1	1	-1	1	-2	2	0	·	·
Cc1nn(-c2ccccc2)c(Cl)c1/C=N/NC(=O)c1ccnn1C	7.2*	0	8	3	5	1	9.4*	6.4*
CC(=O)Nc1ccc(C(=O)NCC2(N3CCCCC3)CCCCC2)cc1	4.6*	-1	1	0	-1	1	5.3*	3.0*
O=C(Cc1ccccc1)Nc1nc2ccccc2[nH]1	1	-1	5	-1	6	-2	·	·
O=C(N/N=C/c1cccnc1)c1ccc2ccccc2c1O	2	-1	0	2	·	1	·	·
O=C(NCC1(N2CCCCC2)CCCCC1)c1cccc(S(=O)(=O)Nc2ccc(F)cc2)c1	5.0*	-1	-1	-2	1	0	5.2*	1
COCC(=O)Nc1cc(C(=O)NCCc2ccccc2)ccc1Cl	5.7*	-1	8	5.8*	-6	1	9.3*	3.3*
